The results in this text go back to PubChem BioAssay (NCI).

About 79,000 compounds went through this panel and 15% of them were active in at least one assay; those are over-represented in the sample as a whole. Values without a mark were called inactive. Active and inactive are the calls of the source. Rule as the data show it: active = growth inhibition above about 70%; inactive = the rest.

A short description of test [1]: NCI Yeast Anticancer Drug Screen. Data for the rad50 strain (AID 155).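 Also: 0% = growth of vehicle-only cultures of the same strain.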 As to conditions: S. cerevisiae rad50 strain growth inhibition, stronger effect = higher value. In short, it runs like this:
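Growth of the mutant yeast was measured after compound exposure and referenced to vehicle-treated cultures.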

Test [2] can be described thus: NCI Yeast Anticancer Drug Screen. Data for the mec2-1 strain (AID 157). Conditions: S. cerevisiae mec2-1 strain, stronger effect = higher value. A digest of the protocol: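 Cells of the genetically defined mec2-1 yeast strain are incubated with test compound. Inhibition of growth is calculated against vehicle-treated controls.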
The nature of test [3]: NCI Yeast Anticancer Drug Screen. Data for the sgs1 mgt1 strain (AID 161).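 Also: 0% = growth of cultures given vehicle only.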 As to conditions: S. cerevisiae sgs1 mgt1 strain, stronger effect = higher value. In short, it runs like this: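 Mutant yeast exposed to compound; growth scored against vehicle-only wells.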
The nature of test [4]: NCI Yeast Anticancer Drug Screen. Data for the cln2 rad14 strain (AID 165).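 Also: 0% = growth equal to vehicle treated cultures.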 Conditions: S. cerevisiae cln2 rad14 strain, stronger effect = higher value. In short, it runs like this:
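The screen exposed genetically defined yeast (cln2 rad14) to test compounds and scored growth inhibition relative to vehicle-treated controls.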

A short description of test [5]: NCI Yeast Anticancer Drug Screen. Data for the bub3 strain (AID 167). As to conditions: S. cerevisiae bub3 mutant strain, stronger effect = higher value. In short, it runs like this:
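Whole-cell yeast assay. The mutant strain was incubated with compounds, and growth inhibition was determined by comparison with vehicle-treated cells.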

The nature of test [6]: NCI Yeast Anticancer Drug Screen. Data for the mlh1 rad18 strain (AID 175). Conditions: S. cerevisiae mlh1 rad18 strain growth inhibition, stronger effect = higher value. In short, it runs like this:
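Compound-treated yeast growth, normalised to vehicle controls. Strain bears defined DNA repair mutations.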

The mark [7] stands for this setting: at 5.0 µM (retest, dose inferred, filed as 0.5).
Where [8] appears, read: at 50.0 µM (retest, dose inferred, filed as 5.0).

`Cc1cc(O)cc(C)c1[N+](=O)[O-]`: the growth inhibition in test [1] (setting [7]) is 5%; in test [1] (setting [8]), 25%; in test [1] (at 50.0 µM) it was 55%; in test [2] (setting [7]) it was 0%; in test [2] (setting [8]), 24%; in test [2] (at 50.0 µM) it was 49.8%. For the same compound, the growth inhibition in test [3] (setting [7]) is -6%; in test [3] (setting [8]), 41%; in test [3] (at 50.0 µM) it was 79.6% (active); in test [4] (setting [7]), -1%; in test [4] (setting [8]), 20%; in test [4] (at 50.0 µM), 23.6%. In addition, the growth inhibition in test [5] (setting [7]) is -1%; in test [5] (setting [8]), 36%; in test [5] (at 50.0 µM) it was 29.3%; in test [6] (setting [7]), 4%; in test [6] (setting [8]), 41%; in test [6] (at 50.0 µM) it was 63.5%.

On to `N#CC(=C1C=CC(=NO)C=C1)c1cccc2ccccc12`, for which the growth inhibition is 36% in test [1] (setting [7]); 91% (active) in test [1] (setting [8]); 93.2% (active) in test [1] (at 50.0 µM); 15% in test [2] (setting [7]); 94% (active) in test [2] (setting [8]); 95.5% (active) in test [2] (at 50.0 µM). Further, the growth inhibition in test [3] (setting [7]) was 39%; in test [3] (setting [8]), 92% (active); in test [3] (at 50.0 µM), 93.1% (active); in test [4] (setting [7]), 3%; in test [4] (setting [8]) it was 91% (active); in test [4] (at 50.0 µM), 90.2% (active). Besides, the growth inhibition was 5% in test [5] (setting [7]); 91% (active) in test [5] (setting [8]); 96.2% (active) in test [5] (at 50.0 µM); 28% in test [6] (setting [7]); 91% (active) in test [6] (setting [8]); 87.8% (active) in test [6] (at 50.0 µM).

With `COc1cc2c(cc1OC)-c1nc(N)sc1CC2`, the growth inhibition in test [1] (setting [7]) was 2%; in test [1] (setting [8]) it was -4%; in test [1] (at 50.0 µM) it was 86.8% (active); in test [2] (setting [7]), -2%; in test [2] (setting [8]) it was -1%; in test [2] (at 50.0 µM), 85.5% (active). The growth inhibition in test [3] (setting [7]) was 2%; in test [3] (setting [8]), -23%; in test [3] (at 50.0 µM), 81.8% (active); in test [4] (setting [7]), -4%; in test [4] (setting [8]), 4%; in test [4] (at 50.0 µM) it was 85.7% (active). In addition, the growth inhibition in test [5] (setting [7]) was -2%; in test [5] (setting [8]) it was -4%; in test [5] (at 50.0 µM), 85.8% (active); in test [6] (setting [7]), -1%; in test [6] (setting [8]) it was 7%; in test [6] (at 50.0 µM), 88.3% (active).

In the case of `CCCCCCCCCCCC(O)=C1C(=O)CC(O)CC1=O` (stereo unspecified), the growth inhibition was 33% in test [1] (setting [7]); 88% (active) in test [1] (setting [8]); 88.3% (active) in test [1] (at 50.0 µM); 25% in test [2] (setting [7]); 97% (active) in test [2] (setting [8]); 91.6% (active) in test [2] (at 50.0 µM). Moreover, the growth inhibition in test [3] (setting [7]) is 48%; in test [3] (setting [8]), 98% (active); in test [3] (at 50.0 µM), 91% (active); in test [4] (setting [7]), 40%; in test [4] (setting [8]), 91% (active); in test [4] (at 50.0 µM) it was 90.3% (active). Besides, the growth inhibition in test [5] (setting [7]) is 42%; in test [5] (setting [8]) it was 97% (active); in test [5] (at 50.0 µM) it was 89.7% (active); in test [6] (setting [7]) it was 46%; in test [6] (setting [8]), 96% (active); in test [6] (at 50.0 µM) it was 82.8% (active).

`O=S(=O)(CCCl)Cc1ccccc1`: the growth inhibition in test [1] (setting [7]) is -145%; in test [1] (setting [8]), -144%; in test [1] (at 50.0 µM), 5.2%; in test [2] (setting [7]) it was -45%; in test [2] (setting [8]), -39%; in test [2] (at 50.0 µM) it was -0.4%. Further, the growth inhibition in test [3] (setting [7]) was -61%; in test [3] (setting [8]), -37%; in test [3] (at 50.0 µM) it was 14%; in test [4] (setting [7]), -50%; in test [4] (setting [8]), -50%; in test [4] (at 50.0 µM), 10.7%. Moreover, the growth inhibition in test [5] (setting [7]) is -69%; in test [5] (setting [8]) it was -66%; in test [5] (at 50.0 µM), 10.7%; in test [6] (setting [7]) it was -144%; in test [6] (setting [8]) it was -100%; in test [6] (at 50.0 µM), 10.8%.

Regarding `CN(C)c1ccc(C(O)(Cc2cccnc2)c2ccc(N(C)C)cc2)cc1`, the growth inhibition in test [1] (setting [7]) is -3%; in test [1] (setting [8]) it was 2%; in test [1] (at 50.0 µM) it was 39.2%; in test [2] (setting [7]), -4%; in test [2] (setting [8]) it was 6%; in test [2] (at 50.0 µM), 36.8%. Moreover, the growth inhibition in test [3] (setting [7]) was -2%; in test [3] (setting [8]), 4%; in test [3] (at 50.0 µM), 53%; in test [4] (setting [7]) it was -1%; in test [4] (setting [8]), -4%; in test [4] (at 50.0 µM), 13.3%. Besides, the growth inhibition in test [5] (setting [7]) was -3%; in test [5] (setting [8]), 1%; in test [5] (at 50.0 µM) it was 72% (active); in test [6] (setting [7]) it was -5%; in test [6] (setting [8]), 8%; in test [6] (at 50.0 µM), 54.9%.

`O=[N+]([O-])c1ccc(S(=O)(=O)N/N=C/C=C/c2ccccc2)cc1`: the growth inhibition in test [1] (setting [7]) is 6%; in test [1] (setting [8]) it was 13%; in test [1] (at 50.0 µM), 71% (active); in test [2] (setting [7]), 2%; in test [2] (setting [8]), 17%; in test [2] (at 50.0 µM) it was 37%. Further, the growth inhibition in test [3] (setting [7]) is 4%; in test [3] (setting [8]), 14%; in test [3] (at 50.0 µM) it was 87.5% (active); in test [4] (setting [7]), -4%; in test [4] (setting [8]) it was 16%; in test [4] (at 50.0 µM), 48.3%. Further, the growth inhibition is 6% in test [5] (setting [7]); 36% in test [5] (setting [8]); 48.6% in test [5] (at 50.0 µM); 6% in test [6] (setting [7]); 39% in test [6] (setting [8]); 75.5% (active) in test [6] (at 50.0 µM).
